Test results taken from article PMC4552634, “A New Set of Chemical Starting Points with Plasmodium falciparum Transmission-Blocking Potential for Antimalarial Drug Discovery” (PLoS ONE, 2015).
About 3,200 (25%) of roughly 13,000 compounds showed an effect of 50% or more. The list shows a part of the results.

Test system: P. falciparum stage V gametocytes
Design: BacTiter-Glo ATP luminescence viability of purified stage V gametocytes in 384-well plates, per cent inhibition versus DMSO
Settings: 48 h, 5 µM; inhibitor

Structure (SMILES)	% Inhibition [%]
Cc1noc(C)c1-c1cccc(CNCc2cccc(-c3ccc(-c4nc5cccc(C)c5[nH]4)s3)c2)c1.O=C(O)C(F)(F)F [TCMDC-133059]	-9.203
Cc1nc2ccc([N+](=O)[O-])cc2c(=O)n1OCc1ccccc1 [TCMDC-131598]	18.76
CC(C)c1cc2c(cc1O)C(Cc1ccccc1Cl)N(C)CC2 (stereo not shown) [TCMDC-137322]	-86.96
COc1cccc(NC(=O)NC2CCN(CCCCCNC(=O)/C=C/c3ccc(Cl)c(Cl)c3)CC2)c1 [TCMDC-139388]	31.25
O=C(Nc1ccc(Cn2ncc(N3CCCNCC3)c(Cl)c2=O)cc1)Nc1cc(C(F)(F)F)cc(C(F)(F)F)c1 [TCMDC-133327]	-39.39
CC[C@H]1CN(CCCC(=O)c2ccccc2)CC[C@H]1CCCc1ccnc2ccc(OC(=O)c3ccccc3)cc12 [TCMDC-131478]	92.9
Cc1nnc(Sc2ncnc3scc(-c4ccc(F)cc4)c23)s1 [TCMDC-125239]	77.07
FC(F)(F)c1ccc2[nH]c(-c3ccc(-c4cccc(CNCc5ccccc5)c4)s3)nc2c1.O=C(O)C(F)(F)F [TCMDC-132708]	-60.8
O=C(NC1CCN(c2ccnc3ccccc23)C1)c1ccc(OC(F)(F)F)cc1 (stereo not drawn) [TCMDC-133582]	-7.681
O=C(/C=C/c1ccc(O)cc1)NC1CCC(CN2CCC(c3c[nH]c4ccccc34)CC2)CC1 (stereo not shown) [TCMDC-139719]	17.65
COC(=O)CCn1c(C2CCN(CC3CCC(NC(=O)/C=C/c4ccc(Cl)c(Cl)c4)CC3)CC2)nc2ccccc21 (stereo not drawn) [TCMDC-140309]	-7.996
COc1cccc(C23N=C(Nc4nc5ccccc5[nH]4)NC2(c2cccc(OC)c2)NC(Nc2nc4ccccc4[nH]2)=N3)c1 (stereo not drawn) [TCMDC-139087]	19.76
O=C1Nc2cccc3c2C1(CCCCN1CCC(c2c(-c4ccccc4)[nH]c4ccccc24)CC1)CCC3 (stereo not shown) [TCMDC-140655]	54.78
CC(Nc1nncc(-c2cccc(F)c2)n1)c1ccc(F)cc1 (stereo not shown) [TCMDC-124683]	-23.73
COc1cccc(CC(=O)N2CCC(n3c(C)nc4ccc(C)cc43)CC2)c1 [TCMDC-124791]	93.69
CCOC(=O)C1=C(C)N=c2sc(=Cc3ccccc3O)c(=O)n2C1c1ccc(OC)c2ccccc12 (stereo not shown) [TCMDC-124109]	14.77
Cc1cccc2nc(-c3ccc(-c4cccc(CNC5CCN(C)CC5)c4)s3)[nH]c12.O=C(O)C(F)(F)F [TCMDC-132736]	105.5
COc1cc(Nc2nccn3c(-c4ccsc4)cnc23)cc(OC)c1OC [TCMDC-134382]	37.58
CC(CN(C)C)C(=O)Nc1cccc(-c2ccc(-c3nc4ccc(C(F)(F)F)cc4[nH]3)cc2)c1 (stereo not drawn) [TCMDC-137112]	-57.5
CN(C)CCNC(=O)c1ccc(-c2cnc3ccc(NCc4ccc(Cl)c(Cl)c4)nn23)cc1 [TCMDC-136678]	106.7
CN1CCN(S(=O)(=O)c2ccc3nccc(Nc4ccc(Oc5ccccc5)cc4)c3c2)CC1 [TCMDC-138691]	-22.54
c1ccc2c(C3CCN(CCCCOc4ccc5c(c4)CCN(CC4CC4)CC5)CC3)c[nH]c2c1 [TCMDC-136244]	103.6
CC(=O)CCc1ccc(OCCN(Cc2ccccc2C(F)(F)F)c2ccc(C#N)c(C(F)(F)F)c2)cc1 [TCMDC-135737]	23.15

Structure (SMILES)	% Inhibition [%]
COc1ccccc1N1CCN(c2cccc3c2nc(-c2cncc(C#N)c2)n3CCNCc2ccccc2)CC1 [TCMDC-133412]	-37.42
COc1ccc2nccc(NCC3(O)CCC(NCc4ccc5c(n4)NC(=O)CS5)CC3)c2n1 (stereo not shown) [TCMDC-134313]	46.62
Cc1cccc(C(=O)Nc2ccnc(N3CCC(N(C)Cc4cccc(O)c4)CC3)c2)c1 [TCMDC-134963]	14.15
Cc1cccc2[nH]c(-c3ccc(-c4cccc(CNCc5ccccc5)c4)cc3)nc12 [TCMDC-132707]	-22.49
O=C(NCCCNc1nc2ccccc2[nH]1)c1cccc(OC(F)(F)F)c1 [TCMDC-140754]	-24.04
O=C(Nc1cccc(CN2CCCN(Cc3ccc(O)cc3)CC2)c1)c1cc2ccccc2o1 [TCMDC-141859]	49.98
CCCC(CCC)n1ccc2c3c(N)nc(N)nc3ccc21 [TCMDC-137949]	60.59
CCOC(=O)c1ccc(NC(=O)N[C@@H](Cc2ccccc2)C(=O)NC2CCN(Cc3ccc(O)c(OC)c3)C2)cc1 (stereo partly shown) [TCMDC-140503]	-11.63
CCc1c(C)nc(-n2nc(C)cc2NC(=O)CC(c2ccccc2)c2ccccc2)[nH]c1=O [TCMDC-124933]	-29.94
Cc1ccc(CN2CCN(Cc3cccc(NC(=O)c4ccc5ccccc5c4)c3)CC2)cc1C [TCMDC-141887]	-29.11
COc1ccc(NC(=O)C2c3ccccc3C(=O)N(C3CCCC3)C2c2cccs2)cc1OC (stereo not shown) [TCMDC-124695]	88.1
Oc1cccc(-c2cnc3ccc(NCc4ccc(F)cc4)nn23)c1 [TCMDC-136676]	39.41
COc1ccc(-c2cccc(NC(=O)c3cccc(C#N)c3)c2)cc1CN1CCCC1 [TCMDC-132623]	25.04
Cc1ccccc1C1CCN(C2CCC(NC(=O)/C=C/c3cccc(Cl)c3Cl)CC2)CC1 (stereo not shown) [TCMDC-133519]	-94.66
CCCCCCCNC(=O)NCC1CCCN(CCCCCNC(=O)/C=C/c2ccc(Cl)c(Cl)c2)C1 (stereo not shown) [TCMDC-139518]	11.83
CC1(C)N=C(N)N=C(N)N1OCCSc1ccccc1 [TCMDC-131670]	-8.546
CC(C)NCc1cccc(-c2cccc(NC(=O)c3ccc(C#N)cc3)c2)c1 [TCMDC-132656]	89.01
O=C(/C=C/c1ccc(F)cc1)NC1CCC(CCN2CCc3ccc(-n4cccn4)cc3CC2)CC1 (stereo not drawn) [TCMDC-140323]	-53.18
CC(CN1CCN(C)CC1)C(=O)Nc1ccc(-c2csc(-c3nc4ccccc4[nH]3)c2)cc1 (stereo not drawn) [TCMDC-132391]	31.65
CCc1ccc(S(=O)(=O)Nc2ccc(CCN3CCC(N4CCCCC4)CC3)cc2)cc1 [TCMDC-134089]	86.75
COc1ccc(CNC(=O)NC2CCN(c3ccnc(Nc4ccc(OC)cc4)n3)C2)cc1 (stereo not drawn) [TCMDC-133607]	11.17
Cc1cccc2nc(-c3ccc(-c4ccc(CN5CC(C)OC(C)C5)cc4)cc3)[nH]c12.O=C(O)C(F)(F)F (stereo not shown) [TCMDC-133823]	-0.7329
O=C(C=Cc1ccc(Cl)c(Cl)c1)NCCCCCN1CCCC(CCCNS(=O)(=O)c2cccc(C(F)(F)F)c2)C1 (stereo not shown) [TCMDC-139593]	101.3

Structure (SMILES)	% Inhibition [%]
CC(C)N1CCC(N(Cc2ccc(-c3ccc(C(F)(F)F)cc3)cc2)C(=O)CCCn2c(CCc3cccc(F)c3F)nc(=O)c3ccccc32)CC1 [TCMDC-141316]	88.07
COc1ccc(N2CCN(CCCC/C=C/c3ccc(NC(=O)c4cc(Cl)cc(Cl)c4)cc3)CC2)c(OC)c1 [TCMDC-138219]	10.07
CC(C)C[C@@H](/C=N/N1CCOC1=O)NC(=O)[C@H](CC(C)C)NC(=O)c1ccc(OCCN2CCOCC2)cc1 [TCMDC-136170]	-12.99
C=CCNS(=O)(=O)c1ccc(NC(=O)C(C)Oc2ccc([N+](=O)[O-])cc2)cc1 (stereo not drawn) [TCMDC-125123]	69.95
CN(Cc1cccc(F)c1)C1CCN(c2cc(NC(=O)c3ccc(F)cc3)ccn2)CC1 [TCMDC-135018]	1.836
CC(C#N)Cc1ccc(-c2cnc(N)c3cc(-c4ccnc(N)n4)ccc23)cc1 (stereo not drawn) [TCMDC-134547]	15.83
CNCC(O)c1cc(Cl)c(Cl)cc1C (stereo not shown) [TCMDC-131255]	13.21
CCOC(=O)Cn1ccc2c(NCc3ccccc3)nc(C)nc21 [TCMDC-137249]	9.107
COc1ccc2nccc(N3CCCN(CCNS(=O)(=O)c4ccc5c(c4)NC(=O)CS5)CC3)c2n1 [TCMDC-134651]	20.86
FC(F)(F)c1ccc2[nH]c(-c3ccc(-c4ccc(CNCC5CCCO5)cc4)cc3)nc2c1.O=C(O)C(F)(F)F (stereo not drawn) [TCMDC-133096]	-14.34
O=C(/C=C/c1ccc(Cl)c(Cl)c1)NCCCCCN1CCC(NC(=O)Nc2ccc(F)c(Cl)c2)CC1 [TCMDC-135720]	-54.39
CN(C)c1cc2c(Nc3ccc4nc(Cc5ccccc5)[nH]c4c3)ncnc2cn1 [TCMDC-137304]	-2.875
COc1ccc(-c2cc(C(=O)N[C@@H](CC3CCCCC3)C(=O)NC3CCCc4ccccc43)ccc2O)cc1 (stereo partly shown) [TCMDC-140806]	24.41
CN(C)c1cc(C(=O)N[C@@H](Cc2ccccc2)[C@H](O)CNC2CCCCC2)cc2[nH]ccc12 [TCMDC-136317]	-94.17
Cc1c(C)n(C2CCCCC2)c2ncnc(OC3CCN(CC(=O)N4CCCC4)CC3)c12 [TCMDC-124854]	2.854
CC(C)c1ccc(CN2CCCCC(NC(=O)c3cc(-c4cccc(F)c4)cs3)C2)cc1 (stereo not shown) [TCMDC-134463]	-60.78
COc1ccc(CNCc2ccccc2)cc1-c1ccc(S(=O)(=O)NCCN2CCCC2)s1 [TCMDC-132257]	102.1
CN(CCN)Cc1ccc(-c2ccc(-c3nc4cc(C(F)(F)F)ccc4[nH]3)s2)cc1.O=C(O)C(F)(F)F [TCMDC-132821]	65.23
CCCCCOc1ccc(C(O)C(CCC(CN2CCCCCC2)C(O)c2ccc(OCCCCC)cc2)CN2CCCCCC2)cc1 (stereo not drawn) [TCMDC-124174]	105.7
Ic1cc(Nc2ncnc3ccsc23)ccc1OCc1ccccc1 [TCMDC-131945]	7.84
O=C1C(c2ccccc2)=C(Nc2cccc(OC(F)(F)C(F)F)c2)c2ccccc21 [TCMDC-125498]	65.78
